Measured values as given in the supplement of paper PMC10338343.
± gives the standard deviation.

Columns and labels:
[1] = tested on: MILI (PIWIL2) piRISC loaded with piRNA #1 (26 nt); assay: pre-steady-state target cleavage rate (min^-1); guide: piRNA #1 5'p-UGAGGUAGUAGGUUGUAUAGUAUCCA; higher = faster piRNA-guided slicing of the target; details: auxiliary factor: 500 nM mouse GTSF1;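 also: 1 nM active piRISC with 0.1 nM target library at 33 °C single turnover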
In short: (§1)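 For Cleave-'n-Seq, a transcribed, DNA-blocked target RNA library […] met 1 nM active affinity-purified piRISC with one synthetic guide at 33 °C for 0–8 or 0–960 min in HEPES–potassium acetate buffer, with or without 500 nM GTSF1 partner protein. Uncleaved targets were sequenced and normalised to depth and weakly complementary targets, with three trials pooled and k3 capped at 0.0001 min^-1. A burst-and-steady-state fit supplied the pre-steady-state cleavage rate.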

[2] = tested on: EfPiwi piRISC loaded with piRNA #1 (26 nt); assay: pre-steady-state target cleavage rate (min^-1); auxiliary factor: 500 nM Ephydatia muelleri Gtsf1; guide: piRNA #1 5'p-UGAGGUAGUAGGUUGUAUAGUAUCCA; MIWI and MILI are mouse PIWI proteins and EfPiwi is from a freshwater sponge; tags in brackets are library labels; higher = faster piRNA-guided slicing of the target
In short: as §1

| Sequence | pre-steady-state target cleavage rate [1] | pre-steady-state target cleavage rate [2] |
| --- | --- | --- |
| GGAGACCAUACUAUUCAACCUACUAGCUCA | 0.11 ± 0.019 | 0.00459 ± 0.0044 |
| GGAGACCUUUCUAUACAUCCUACUACCUCA | 0.158 ± 0.013 | 0.00708 ± 0.0041 |
| GGAGACCUAUCUAUACAACCUACUACGUCA | 0.0507 ± 0.008 | 0.00352 ± 0.0031 |
| GGAGACGAUACUAUACAACCAUACUACCUCA | 0.00651 ± 0.0034 | 0.00938 ± 0.0047 |
| GGAGAGGAUACUAUACAACCUACUAACCUCA | 0.159 ± 0.016 | 0.00574 ± 0.0027 |
| GGAGACGAUACUAUCAACCUACUACCUCA | 0.14 ± 0.012 | 0.0106 ± 0.0051 |
| GGAGACCAUACUAUACAACGUACUACCUCA | 0.0191 ± 0.0046 | 0.00482 ± 0.0015 |
| GGAGACCAUACUAUACGACCUACUACCUCA | 0.0852 ± 0.016 | 0.0094 ± 0.0037 |
| GGAGUCGAAACUAUACAACCUACUACCUCA | 0.18 ± 0.019 | 0.0604 ± 0.021 |
| GGAGAGGGAUACUAUACAACCUACUACCUCA | 0.237 ± 0.015 | 0.0946 ± 0.037 |
| GGAGACCAUACUAUACAACCUACUACCUACA | 0.16 ± 0.018 | 0.00527 ± 0.0031 |
| GGAGACCUUACAAUACAACCUACUACCUCA | 0.146 ± 0.019 | 0.0117 ± 0.0048 |
| GGAGUCGAUUCUAUACAACCUACUACCUCA | 0.182 ± 0.01 | 0.00723 ± 0.0043 |
| GGAGACCUAACUAUACUACCUACUACCUCA | 0.125 ± 0.022 | 0.00314 ± 0.0024 |
| GGAGAGGAUACUUUACAACCUACUACGUCA | 0.0429 ± 0.0069 | 0.00296 ± 0.0023 |
| GGAGAGGUAUCUAUACAACCUACUACCUCA | 0.0739 ± 0.0068 | 0.0113 ± 0.0061 |
| GGAGAGGAUACUAUACCACCUACUACCUCA | 0.212 ± 0.019 | 0.00648 ± 0.003 |
| GGAGACCUAUCUAUGCAACCUACUACCUCA | 0.122 ± 0.014 | 0.00656 ± 0.0037 |
| GGAGAGGUUACUAUACUACCUACUACCUCA | 0.151 ± 0.011 | 0.00488 ± 0.0024 |
| GGAGACCUUACUAUACAACCUACUACGAGA | 0.0846 ± 0.02 | 0.00452 ± 0.0025 |

| Sequence | pre-steady-state target cleavage rate [1] | pre-steady-state target cleavage rate [2] |
| --- | --- | --- |
| GGAGAGGAUACUAUACAACCAUACUACCUCA | 0.00709 ± 0.0019 | 0.00323 ± 0.0026 |
| GGAGACGUUACUAUACUACCUACUACCUCA | 0.169 ± 0.011 | 0.00494 ± 0.0024 |
| GGAGACCUAUGUUAUACAACCUACUACCUCA | 0.104 ± 0.01 | 0.0122 ± 0.0063 |
| GGAGACCAUACUAUACAACCUACUACCUCCA | 0.137 ± 0.018 | 0.0119 ± 0.0039 |
| GGAGACGUUACUAUACAACCUACUACCUCA | 0.186 ± 0.014 | 0.0209 ± 0.0092 |
| GGAGACCAUAGUAUACAACCUACUAGCUCA | 0.0143 ± 0.0053 | 0.00326 ± 0.0032 |
| GGAGAGGAUACUAAACAUCCUACUACCUCA | 0.276 ± 0.022 | 0.00524 ± 0.0024 |
| GGAGACGAUACUAUACAACCUACUGCCUCA | 0.11 ± 0.015 | 0.00691 ± 0.0024 |
| GGAGACGAUUCUAUACAACCUUCUACCUCA | 0.0216 ± 0.0072 | 0.00518 ± 0.0027 |
| GGAGACCUUACUCAUACAACCUACUACCUCA | 0.122 ± 0.016 | 0.00389 ± 0.0032 |
| GGAGACCUUACUAUACAACCUACUGCCUCA | 0.0872 ± 0.011 | 0.00661 ± 0.0029 |
| GGAGACCUUACUAUACAACCUACUACCUUCA | 0.16 ± 0.015 | 0.0532 ± 0.019 |
| GGAGACCAUACUAUACAACCUACUACCAGA | 0.169 ± 0.027 | 0.00458 ± 0.0019 |
| GGAGAGGAUACUUUACAACCUUCUACCUCA | 0.00789 ± 0.002 | 0.0032 ± 0.0028 |
| GGAGAGGAUACUUAUCAACCUACUACCUCA | 0.135 ± 0.0097 | 0.00553 ± 0.0043 |
| GGAGACGUUUCUAUACAACCUACUACCUCA | 0.105 ± 0.013 | 0.0117 ± 0.0062 |
| GGAGACCUAUGAAAUACAACCUACUACCUCA | 0.0221 ± 0.0062 | 0.00445 ± 0.0038 |
| GGAGAGGAUACUAUAGAAGCUACUACCUCA | 0.0647 ± 0.0095 | 0.00238 ± 0.0021 |
| GGAGACCUAACUACACAACCUACUACCUCA | 0.166 ± 0.039 | 0.00487 ± 0.0033 |
| GGAGACGAUACUAUACAACCUACUACCUGCA | 0.203 ± 0.021 | 0.00933 ± 0.0034 |

| Sequence | pre-steady-state target cleavage rate [1] | pre-steady-state target cleavage rate [2] |
| --- | --- | --- |
| GGAGACCUUACUAUACUACCUACUACCUCA | 0.159 ± 0.014 | 0.00739 ± 0.0039 |
| GGAGUGGAUAGUAUACAACCUUCUACCUCA | 0.0115 ± 0.0038 | 0.00338 ± 0.0021 |
| GGAGUGGAUACUAUACAACCUACUACCUCA [g2:g26:cont:t1A] | 0.2 ± 0.011 | 0.176 ± 0.056 |
| GGAGACCUAUCUAUACAUCCUACUACCUCA | 0.182 ± 0.018 | 0.00738 ± 0.0031 |
| GGAGACCAUACUAUACAUCCUACUUCCUCA | 0.176 ± 0.03 | 0.00272 ± 0.0026 |
| GGAGACGCAUACUAUACAACCUACUACCUCA | 0.268 ± 0.024 | 0.0478 ± 0.018 |
| GGAGACCAUACUAUGCAACCUACUACCUCA | 0.174 ± 0.019 | 0.0164 ± 0.0068 |
| GGAGAGGAUAUAUACAACCUACUACCUCA | 0.165 ± 0.014 | 0.00764 ± 0.0042 |
| GGAGACCAUACUAUACAACCUACGUACCUCA | 0.11 ± 0.018 | 0.00254 ± 0.0023 |
| GGAGAGGAUACAAUACAACCUACUACGUCA | 0.0443 ± 0.0068 | 0.00333 ± 0.0019 |
| GGAGACGAUACUAUACAACCUAGAACCUCA | 0.0145 ± 0.0064 | 0.00278 ± 0.0012 |
| GGAGACCUAUCUAUACAACCUACUACUUCA | 0.0866 ± 0.0097 | 0.0119 ± 0.0067 |
| GGAGACGAUACAAUACUACCUACUACCUCA | 0.201 ± 0.017 | 0.00238 ± 0.0021 |
| GGAGUGGAUAGUAUACAACCUACUACCACA | 0.0277 ± 0.0092 | 0.00327 ± 0.0018 |
| GGAGAGGAUACUAUACAACCUACACCUCA | 0.00718 ± 0.0031 | 0.00361 ± 0.002 |
| GGAGUGGAUACUAUACAACCUAACUACCUCA | 0.0255 ± 0.0041 | 0.00456 ± 0.0023 |
| GGAGAGCAUACUAAACAACCUACUACCUCA | 0.158 ± 0.015 | 0.00417 ± 0.0033 |
| GGAGACGAUACUGAUACAACCUACUACCUCA | 0.203 ± 0.018 | 0.00712 ± 0.0036 |
| GGAGACGAUACUACUACAACCUACUACCUCA | 0.193 ± 0.015 | 0.0327 ± 0.012 |
| GGAGUGGAUACUAUACAACCAACUAGCUCA | 0.00229 ± 0.0021 | 0.00337 ± 0.0015 |
